{"source": "PubChem BioAssay (NCATS)", "note": "Records with an inconclusive call do not appear. Values without a mark were called inactive. Calls of active or inactive are those of the source. The call rests on the fitted dose curve; in most records, active means well fitted cell-killing curve with a large enough effect; inconclusive means small, poorly fitted or top-dose-only effect, or effect the other way; inactive means no such curve, though single readings can be large or run the other way. Potency means the concentration at half of the fitted maximal effect. Wherever viability (% of control) is given: nearly all actives have a fitted effect of over 35% in size.", "data": [{"assay": "Quantitative High-Throughput drug screen in 47 multiple myeloma cell lines against the NCATS MIPE library collection: UTMC2_PLB cell viability assay (AID 1919868); further: nearly all actives have a fitted effect of over 55% in size", "conditions": "CellTiter-Glo ATP luminescence, 48 h; series mostly up to 45.8 µM; viability (% of DMSO control): at the top concentration", "procedure,_shortened": "(§1)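 500 cells/well per myeloma line exposed to pinned MIPE 4.0 compounds for 48 h at 37 °C, 5% CO2. Viability read as ATP by CellTiter-Glo luminescence, normalised to DMSO-only (100%) and media-only (0%) wells.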", "units": {"viability (% of DMSO control)": "%"}, "values": [{"smiles": "CC[C@@]1(O)C(=O)OCc2c1cc1n(c2=O)Cc2cc3c(CN(C)C)c(O)ccc3nc2-1", "Potency": "52.6 nM (active)"}, {"smiles": "O=c1[nH]cc(F)c(=O)[nH]1", "viability (% of DMSO control)": 173}, {"smiles": "CC#C[C@]1(O)CC[C@H]2[C@@H]3CCC4=CC(=O)CCC4=C3[C@@H](c3ccc(N(C)C)cc3)C[C@@]21C", "Potency": "418 nM (active)"}, {"smiles": "CC[N+](CC)(CC)CCOc1cccc(OCC[N+](CC)(CC)CC)c1OCC[N+](CC)(CC)CC", "viability (% of DMSO control)": 87.1}, {"smiles": "CS(=O)(=O)CCNCc1ccc(-c2ccc3ncnc(Nc4ccc(OCc5cccc(F)c5)c(Cl)c4)c3c2)o1", "Potency": "1180 nM (active)"}, {"smiles": "NC(=O)NO", "Potency": "1660 nM (active)"}, {"smiles": "COc1cc2nc(N3CCN(C(=O)c4ccco4)CC3)nc(N)c2cc1OC", "Potency": "11800 nM (active)"}, {"smiles": "CCOC(=O)Nc1ccc(NCc2ccc(F)cc2)nc1N", "viability (% of DMSO control)": 132}, {"smiles": "CN(C)C(=O)C(CCN1CCC(O)(c2ccc(Cl)cc2)CC1)(c1ccccc1)c1ccccc1", "Potency": "18700 nM (active)"}, {"smiles": "CN(C)CCCN1c2ccccc2CCc2ccc(Cl)cc21", "Potency": "833 nM (active)"}, {"smiles": "NC12CC3CC(CC(C3)C1)C2", "Potency": "8330 nM (active)"}, {"smiles": "CCN1CCCC1CNC(=O)c1cc(S(=O)(=O)CC)c(N)cc1OC", "note": "(centres undefined)", "viability (% of DMSO control)": 252}, {"smiles": "Cn1cnc2c1c(=O)[nH]c(=O)n2C", "Potency": "14800 nM (active)"}, {"smiles": "CN(Cc1cnc2nc(N)nc(N)c2n1)c1ccc(C(=O)N[C@@H](CCC(=O)O)C(=O)O)cc1", "Potency": "166 nM (active)"}]}, {"assay": "Quantitative High-Throughput drug screen in 47 multiple myeloma cell lines against the NCATS MIPE library collection: PE2_PLB cell viability assay (AID 1919869)", "conditions": "PE2_PLB myeloma cells viability, ATP luminescence, 48 h; series mostly up to 45.8 µM; viability (% of control): at the top concentration", "procedure,_shortened": "as §1", "units": {"viability (% of control)": "%"}, "values": [{"smiles": "Cn1c(=O)c2[nH]cnc2n(C)c1=O", "viability (% of control)": 114}, {"smiles": "CC[C@@]1(O)C(=O)OCc2c1cc1n(c2=O)Cc2cc3c(CN(C)C)c(O)ccc3nc2-1", "Potency": "662 nM (active)"}, {"smiles": "O=c1[nH]cc(F)c(=O)[nH]1", "viability (% of control)": 107}, {"smiles": "NCCS(=O)(=O)O", "viability (% of control)": 110}, {"smiles": "CC#C[C@]1(O)CC[C@H]2[C@@H]3CCC4=CC(=O)CCC4=C3[C@@H](c3ccc(N(C)C)cc3)C[C@@]21C", "Potency": "833 nM (active)"}, {"smiles": "CC[N+](CC)(CC)CCOc1cccc(OCC[N+](CC)(CC)CC)c1OCC[N+](CC)(CC)CC", "viability (% of control)": 85.8}, {"smiles": "CC(CCc1ccc(O)cc1)NCCc1ccc(O)c(O)c1", "note": "(centres undefined)", "Potency": "20900 nM (active)"}, {"smiles": "Cc1ccccc1N1C(=O)c2cc(S(N)(=O)=O)c(Cl)cc2NC1C", "note": "(centres undefined)", "viability (% of control)": 97.8}, {"smiles": "CS(=O)(=O)CCNCc1ccc(-c2ccc3ncnc(Nc4ccc(OCc5cccc(F)c5)c(Cl)c4)c3c2)o1", "Potency": "1660 nM (active)"}, {"smiles": "COc1ccc2c(c1)c(CC(=O)O)c(C)n2C(=O)c1ccc(Cl)cc1", "viability (% of control)": 101}, {"smiles": "COc1ccc2[nH]cc(CCNC(C)=O)c2c1", "viability (% of control)": 117}, {"smiles": "NC(=O)NO", "Potency": "3320 nM (active)"}, {"smiles": "CNCCCC12CCC(c3ccccc31)c1ccccc12", "Potency": "23500 nM (active)"}, {"smiles": "COc1cc2nc(N3CCN(C(=O)c4ccco4)CC3)nc(N)c2cc1OC", "Potency": "10500 nM (active)"}, {"smiles": "COc1ccccc1OCC(O)CN1CCN(CC(=O)Nc2c(C)cccc2C)CC1", "note": "(centres undefined)", "viability (% of control)": 114}, {"smiles": "O=C1c2c(O)ccc(O)c2C(=O)c2c(NCCNCCO)ccc(NCCNCCO)c21", "Potency": "166 nM (active)"}, {"smiles": "Nc1nc2c(ncn2COC(CO)CO)c(=O)[nH]1", "Potency": "23500 nM (active)"}, {"smiles": "CN(C)C(=O)C(CCN1CCC(O)(c2ccc(Cl)cc2)CC1)(c1ccccc1)c1ccccc1", "Potency": "26400 nM (active)"}, {"smiles": "Nc1ccn([C@H]2CC[C@@H](CO)O2)c(=O)n1", "viability (% of control)": 90.2}, {"smiles": "COc1ccccc1N1CCN(CC(O)COc2cccc3ccccc23)CC1", "note": "(centres undefined)", "viability (% of control)": 109}, {"smiles": "CC(C)NCC(O)c1ccc(O)c(O)c1", "note": "(centres undefined)", "Potency": "1480 nM (active)"}, {"smiles": "CN(C)CCCN1c2ccccc2CCc2ccc(Cl)cc21", "Potency": "2640 nM (active)"}, {"smiles": "NC12CC3CC(CC(C3)C1)C2", "viability (% of control)": 83.6}, {"smiles": "CN(CCOc1ccc(NS(C)(=O)=O)cc1)CCc1ccc(NS(C)(=O)=O)cc1", "viability (% of control)": 131}, {"smiles": "CCN1CCCC1CNC(=O)c1cc(S(=O)(=O)CC)c(N)cc1OC", "note": "(centres undefined)", "viability (% of control)": 131}, {"smiles": "Cn1cnc2c1c(=O)[nH]c(=O)n2C", "Potency": "9350 nM (active)"}, {"smiles": "CN1C(C(=O)Nc2ccccn2)=C(O)c2ccccc2S1(=O)=O", "viability (% of control)": 121}, {"smiles": "CC(C(=O)O)c1cccc(C(=O)c2ccccc2)c1", "note": "(centres undefined)", "Potency": "23500 nM (active)"}, {"smiles": "CN(Cc1cnc2nc(N)nc(N)c2n1)c1ccc(C(=O)N[C@@H](CCC(=O)O)C(=O)O)cc1", "Potency": "187 nM (active)"}, {"smiles": "O=C1N(c2ccccc2)c2ccccc2C1(Cc1ccncc1)Cc1ccncc1", "Potency": "20900 nM (active)"}]}]}
